The target in assay [1] is T1, Aurora kinase A (Homo sapiens) (UniProt O14965).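 Further: values are mean percent inhibition.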
T1 sequence (whole entry): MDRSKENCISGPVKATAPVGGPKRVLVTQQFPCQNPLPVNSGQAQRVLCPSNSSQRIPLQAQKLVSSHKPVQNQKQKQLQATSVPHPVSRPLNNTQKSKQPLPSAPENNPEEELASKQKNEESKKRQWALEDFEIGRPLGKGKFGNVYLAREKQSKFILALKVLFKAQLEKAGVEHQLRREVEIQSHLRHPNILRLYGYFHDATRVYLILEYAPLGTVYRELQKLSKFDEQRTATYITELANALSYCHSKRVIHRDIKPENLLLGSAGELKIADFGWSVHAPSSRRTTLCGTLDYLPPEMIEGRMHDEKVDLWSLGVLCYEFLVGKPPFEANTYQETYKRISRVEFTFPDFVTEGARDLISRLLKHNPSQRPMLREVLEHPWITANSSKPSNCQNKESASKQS
To be noted: at 1 µM.

The target of assay [2] is Aurora kinase B (Homo sapiens) (UniProt Q96GD4). To be noted: at 0.1 µM.
Sequence of Aurora kinase B (Homo sapiens) (Q96GD4 whole entry): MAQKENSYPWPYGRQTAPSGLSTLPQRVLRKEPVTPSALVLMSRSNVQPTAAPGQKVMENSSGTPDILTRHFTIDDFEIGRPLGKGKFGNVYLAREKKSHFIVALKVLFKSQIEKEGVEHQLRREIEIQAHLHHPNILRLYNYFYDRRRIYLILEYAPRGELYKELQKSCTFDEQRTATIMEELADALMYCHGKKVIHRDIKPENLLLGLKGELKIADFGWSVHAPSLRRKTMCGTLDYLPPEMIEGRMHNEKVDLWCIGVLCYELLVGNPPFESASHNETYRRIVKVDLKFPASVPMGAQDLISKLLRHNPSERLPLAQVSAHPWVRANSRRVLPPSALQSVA
Assay [3] shares this target. To be noted: at 1 µM.
For assay [4], the target named is T2, Aurora kinase C (Homo sapiens) (UniProt Q9UQB9).
T2 sequence (whole entry): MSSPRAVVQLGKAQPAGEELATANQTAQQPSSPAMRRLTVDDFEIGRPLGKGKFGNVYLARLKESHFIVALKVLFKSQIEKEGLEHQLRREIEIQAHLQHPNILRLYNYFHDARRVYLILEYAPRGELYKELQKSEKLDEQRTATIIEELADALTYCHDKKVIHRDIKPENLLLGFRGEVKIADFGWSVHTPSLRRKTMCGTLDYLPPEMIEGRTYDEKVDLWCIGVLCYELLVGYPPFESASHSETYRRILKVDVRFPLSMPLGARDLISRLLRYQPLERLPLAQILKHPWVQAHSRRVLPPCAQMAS
To be noted: at 0.1 µM.

Assay [5] deals with T2, Aurora kinase C (Homo sapiens). To be noted: at 1 µM.
The target of assay [6] is Serine/threonine-protein kinase 10 (Homo sapiens) (UniProt O94804). To be noted: at 0.1 µM.
Sequence of Serine/threonine-protein kinase 10 (Homo sapiens) (O94804 whole entry, looked up): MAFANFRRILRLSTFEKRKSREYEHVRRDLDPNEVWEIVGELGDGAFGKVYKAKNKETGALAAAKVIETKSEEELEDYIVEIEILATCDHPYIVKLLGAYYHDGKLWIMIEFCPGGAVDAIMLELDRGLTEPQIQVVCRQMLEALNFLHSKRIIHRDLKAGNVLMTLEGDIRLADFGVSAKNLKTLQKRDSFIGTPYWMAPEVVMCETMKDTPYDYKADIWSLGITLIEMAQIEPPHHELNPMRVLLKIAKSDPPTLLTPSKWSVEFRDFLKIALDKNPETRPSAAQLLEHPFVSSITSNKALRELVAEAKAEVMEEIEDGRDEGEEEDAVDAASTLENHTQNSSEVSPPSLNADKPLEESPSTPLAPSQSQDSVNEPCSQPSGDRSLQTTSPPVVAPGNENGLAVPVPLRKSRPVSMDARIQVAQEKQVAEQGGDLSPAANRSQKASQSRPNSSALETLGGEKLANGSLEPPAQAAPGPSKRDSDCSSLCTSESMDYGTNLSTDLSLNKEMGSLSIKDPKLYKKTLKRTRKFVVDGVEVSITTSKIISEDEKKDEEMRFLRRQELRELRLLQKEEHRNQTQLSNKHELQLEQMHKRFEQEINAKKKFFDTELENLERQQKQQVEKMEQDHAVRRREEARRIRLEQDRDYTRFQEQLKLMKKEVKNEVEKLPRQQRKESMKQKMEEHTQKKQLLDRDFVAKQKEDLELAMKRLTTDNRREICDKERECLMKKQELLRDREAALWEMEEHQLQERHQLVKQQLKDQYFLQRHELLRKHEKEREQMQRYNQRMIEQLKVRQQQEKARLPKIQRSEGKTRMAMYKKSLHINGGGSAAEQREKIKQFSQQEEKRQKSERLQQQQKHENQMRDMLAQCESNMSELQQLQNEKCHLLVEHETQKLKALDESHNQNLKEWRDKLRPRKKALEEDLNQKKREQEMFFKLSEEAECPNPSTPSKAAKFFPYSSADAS
For assay [7] the target is unchanged. To be noted: at 1 µM.
Assay [8] deals with T3, Mitogen-activated protein kinase kinase kinase kinase 2 (Homo sapiens) (UniProt Q12851).
T3 sequence (whole entry): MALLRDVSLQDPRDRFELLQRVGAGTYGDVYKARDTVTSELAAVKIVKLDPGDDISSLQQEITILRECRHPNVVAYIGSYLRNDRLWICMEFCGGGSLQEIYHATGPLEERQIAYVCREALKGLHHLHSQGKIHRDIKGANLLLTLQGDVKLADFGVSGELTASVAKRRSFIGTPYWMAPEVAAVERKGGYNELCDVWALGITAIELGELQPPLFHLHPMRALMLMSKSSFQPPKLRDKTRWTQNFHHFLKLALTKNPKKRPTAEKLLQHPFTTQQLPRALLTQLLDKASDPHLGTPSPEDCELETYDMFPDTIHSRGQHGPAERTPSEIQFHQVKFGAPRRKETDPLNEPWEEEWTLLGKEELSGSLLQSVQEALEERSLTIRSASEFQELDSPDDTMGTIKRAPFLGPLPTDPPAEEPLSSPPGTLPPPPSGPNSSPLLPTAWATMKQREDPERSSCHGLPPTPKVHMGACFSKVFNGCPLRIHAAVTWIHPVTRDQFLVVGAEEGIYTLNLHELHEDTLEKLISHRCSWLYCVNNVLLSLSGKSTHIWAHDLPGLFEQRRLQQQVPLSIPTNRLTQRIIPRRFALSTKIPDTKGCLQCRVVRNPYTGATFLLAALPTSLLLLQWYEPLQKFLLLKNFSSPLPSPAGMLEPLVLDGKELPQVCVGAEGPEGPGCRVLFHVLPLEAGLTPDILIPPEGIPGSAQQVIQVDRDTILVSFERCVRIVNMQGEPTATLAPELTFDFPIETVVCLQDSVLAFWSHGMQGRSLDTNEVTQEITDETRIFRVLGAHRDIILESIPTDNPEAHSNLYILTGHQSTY
To be noted: at 0.1 µM.

The target of assay [9] is T3, Mitogen-activated protein kinase kinase kinase kinase 2 (Homo sapiens). To be noted: at 1 µM.
Assay [10] deals with Mitogen-activated protein kinase kinase kinase kinase 4 (Homo sapiens) (UniProt O95819). To be noted: at 0.1 µM.
Sequence of Mitogen-activated protein kinase kinase kinase kinase 4 (Homo sapiens) (O95819 2-1239 limits assumed): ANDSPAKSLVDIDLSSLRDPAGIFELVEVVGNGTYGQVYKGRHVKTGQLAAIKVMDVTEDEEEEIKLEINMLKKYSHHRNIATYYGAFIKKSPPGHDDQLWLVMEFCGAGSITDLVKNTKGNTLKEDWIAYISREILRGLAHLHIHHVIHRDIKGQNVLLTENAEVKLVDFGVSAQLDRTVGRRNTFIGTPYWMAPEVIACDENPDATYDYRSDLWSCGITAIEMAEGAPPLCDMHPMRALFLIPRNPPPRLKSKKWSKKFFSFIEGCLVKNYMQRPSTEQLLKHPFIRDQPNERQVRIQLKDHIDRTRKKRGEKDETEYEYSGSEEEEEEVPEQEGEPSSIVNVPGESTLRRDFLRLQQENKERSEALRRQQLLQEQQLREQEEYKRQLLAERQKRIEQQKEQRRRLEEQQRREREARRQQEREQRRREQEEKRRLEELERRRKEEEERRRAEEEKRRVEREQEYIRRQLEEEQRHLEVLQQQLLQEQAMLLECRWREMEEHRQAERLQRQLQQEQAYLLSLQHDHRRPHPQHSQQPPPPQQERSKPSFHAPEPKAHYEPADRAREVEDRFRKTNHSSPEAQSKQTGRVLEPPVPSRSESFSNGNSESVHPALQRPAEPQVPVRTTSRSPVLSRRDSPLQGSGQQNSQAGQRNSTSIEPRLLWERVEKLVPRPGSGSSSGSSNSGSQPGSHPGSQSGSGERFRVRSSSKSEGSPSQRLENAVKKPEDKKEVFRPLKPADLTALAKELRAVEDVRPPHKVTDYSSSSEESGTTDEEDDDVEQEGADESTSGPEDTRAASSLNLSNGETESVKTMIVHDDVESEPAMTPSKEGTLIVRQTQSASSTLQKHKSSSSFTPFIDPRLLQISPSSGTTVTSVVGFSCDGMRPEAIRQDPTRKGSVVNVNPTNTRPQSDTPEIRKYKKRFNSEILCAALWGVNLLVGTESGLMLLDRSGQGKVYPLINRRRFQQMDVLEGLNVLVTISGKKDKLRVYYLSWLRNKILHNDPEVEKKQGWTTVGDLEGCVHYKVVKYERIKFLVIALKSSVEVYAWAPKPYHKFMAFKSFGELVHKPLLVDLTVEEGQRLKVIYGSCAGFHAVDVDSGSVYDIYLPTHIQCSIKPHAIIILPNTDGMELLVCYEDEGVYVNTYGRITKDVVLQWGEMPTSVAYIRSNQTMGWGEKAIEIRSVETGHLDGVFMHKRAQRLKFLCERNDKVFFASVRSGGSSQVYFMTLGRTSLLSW
The target is the same in assay [11]. To be noted: at 1 µM.
Assay [12] concerns the target Dual specificity mitogen-activated protein kinase kinase 1 (Homo sapiens) (UniProt Q02750). To be noted: at 0.1 µM.
The target is the same in assay [13]. To be noted: at 1 µM.
Assay [14] has as its target Misshapen-like kinase 1 (Homo sapiens) (UniProt Q8N4C8). To be noted: at 0.1 µM.
For assay [15] the target is unchanged. To be noted: at 1 µM.
Assay [16] has as its target T4, Serine/threonine-protein kinase 4 (Homo sapiens) (UniProt Q13043).
T4 sequence (whole entry): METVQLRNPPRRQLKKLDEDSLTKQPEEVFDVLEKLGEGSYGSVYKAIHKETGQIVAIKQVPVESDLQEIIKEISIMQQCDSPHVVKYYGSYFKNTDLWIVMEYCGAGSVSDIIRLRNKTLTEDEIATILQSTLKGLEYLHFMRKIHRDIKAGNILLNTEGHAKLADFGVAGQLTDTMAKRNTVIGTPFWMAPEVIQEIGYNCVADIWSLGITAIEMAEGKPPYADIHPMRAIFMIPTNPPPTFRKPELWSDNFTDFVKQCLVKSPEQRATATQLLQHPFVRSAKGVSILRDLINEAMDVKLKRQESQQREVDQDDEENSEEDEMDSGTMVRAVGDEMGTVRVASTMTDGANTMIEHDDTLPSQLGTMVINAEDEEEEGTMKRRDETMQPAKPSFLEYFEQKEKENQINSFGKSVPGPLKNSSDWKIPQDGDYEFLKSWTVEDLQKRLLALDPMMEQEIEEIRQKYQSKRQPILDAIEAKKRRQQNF
To be noted: at 0.1 µM.

Assay [17] addresses T4, Serine/threonine-protein kinase 4 (Homo sapiens). To be noted: at 1 µM.
The target of assay [18] is T5, Serine/threonine-protein kinase 3 (Homo sapiens) (UniProt Q13188).
T5 sequence (whole entry): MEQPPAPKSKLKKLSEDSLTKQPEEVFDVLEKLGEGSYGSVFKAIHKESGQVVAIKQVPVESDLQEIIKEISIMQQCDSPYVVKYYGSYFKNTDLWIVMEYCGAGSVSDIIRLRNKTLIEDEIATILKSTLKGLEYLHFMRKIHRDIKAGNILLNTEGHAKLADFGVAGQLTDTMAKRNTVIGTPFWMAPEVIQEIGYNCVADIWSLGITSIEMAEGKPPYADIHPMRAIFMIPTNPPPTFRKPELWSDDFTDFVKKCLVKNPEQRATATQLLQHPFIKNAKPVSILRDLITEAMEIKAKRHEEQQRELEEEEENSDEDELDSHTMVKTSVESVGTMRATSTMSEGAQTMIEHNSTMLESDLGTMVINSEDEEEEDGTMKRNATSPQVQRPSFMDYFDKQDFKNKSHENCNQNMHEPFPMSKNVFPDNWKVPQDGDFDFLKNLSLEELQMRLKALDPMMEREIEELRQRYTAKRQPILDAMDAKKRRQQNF
To be noted: at 0.1 µM.

Assay [19] addresses T5, Serine/threonine-protein kinase 3 (Homo sapiens). To be noted: at 1 µM.
For assay [20], the target named is Serine/threonine-protein kinase 26 (Homo sapiens) (UniProt Q9P289). To be noted: at 0.1 µM.
Sequence of Serine/threonine-protein kinase 26 (Homo sapiens) (Q9P289 2-416 limits assumed): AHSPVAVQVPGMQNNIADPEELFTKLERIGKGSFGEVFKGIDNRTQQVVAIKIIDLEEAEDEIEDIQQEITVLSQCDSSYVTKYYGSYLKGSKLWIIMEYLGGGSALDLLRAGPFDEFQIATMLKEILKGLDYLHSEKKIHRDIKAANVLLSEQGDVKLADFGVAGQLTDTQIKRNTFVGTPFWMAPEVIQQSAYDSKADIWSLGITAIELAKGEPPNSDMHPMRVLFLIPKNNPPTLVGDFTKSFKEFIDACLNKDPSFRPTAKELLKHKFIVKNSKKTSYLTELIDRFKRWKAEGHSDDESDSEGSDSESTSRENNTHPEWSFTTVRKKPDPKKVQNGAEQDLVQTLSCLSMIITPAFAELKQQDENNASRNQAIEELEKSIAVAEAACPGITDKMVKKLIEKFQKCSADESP

SMILES strings stand for the structures.

Sequence of Dual specificity mitogen-activated protein kinase kinase 1 (Homo sapiens) (Q02750 whole entry): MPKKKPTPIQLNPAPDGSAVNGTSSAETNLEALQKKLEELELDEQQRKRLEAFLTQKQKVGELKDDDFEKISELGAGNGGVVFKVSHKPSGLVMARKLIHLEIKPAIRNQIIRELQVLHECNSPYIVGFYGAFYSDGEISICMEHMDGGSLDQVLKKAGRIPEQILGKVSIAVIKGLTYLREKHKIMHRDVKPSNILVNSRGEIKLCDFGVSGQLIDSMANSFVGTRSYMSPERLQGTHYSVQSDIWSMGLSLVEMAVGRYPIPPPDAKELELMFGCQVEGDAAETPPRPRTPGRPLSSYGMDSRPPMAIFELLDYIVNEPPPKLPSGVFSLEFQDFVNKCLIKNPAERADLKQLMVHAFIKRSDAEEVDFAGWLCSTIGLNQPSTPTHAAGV
Sequence of Misshapen-like kinase 1 (Homo sapiens) (Q8N4C8 whole entry, looked up): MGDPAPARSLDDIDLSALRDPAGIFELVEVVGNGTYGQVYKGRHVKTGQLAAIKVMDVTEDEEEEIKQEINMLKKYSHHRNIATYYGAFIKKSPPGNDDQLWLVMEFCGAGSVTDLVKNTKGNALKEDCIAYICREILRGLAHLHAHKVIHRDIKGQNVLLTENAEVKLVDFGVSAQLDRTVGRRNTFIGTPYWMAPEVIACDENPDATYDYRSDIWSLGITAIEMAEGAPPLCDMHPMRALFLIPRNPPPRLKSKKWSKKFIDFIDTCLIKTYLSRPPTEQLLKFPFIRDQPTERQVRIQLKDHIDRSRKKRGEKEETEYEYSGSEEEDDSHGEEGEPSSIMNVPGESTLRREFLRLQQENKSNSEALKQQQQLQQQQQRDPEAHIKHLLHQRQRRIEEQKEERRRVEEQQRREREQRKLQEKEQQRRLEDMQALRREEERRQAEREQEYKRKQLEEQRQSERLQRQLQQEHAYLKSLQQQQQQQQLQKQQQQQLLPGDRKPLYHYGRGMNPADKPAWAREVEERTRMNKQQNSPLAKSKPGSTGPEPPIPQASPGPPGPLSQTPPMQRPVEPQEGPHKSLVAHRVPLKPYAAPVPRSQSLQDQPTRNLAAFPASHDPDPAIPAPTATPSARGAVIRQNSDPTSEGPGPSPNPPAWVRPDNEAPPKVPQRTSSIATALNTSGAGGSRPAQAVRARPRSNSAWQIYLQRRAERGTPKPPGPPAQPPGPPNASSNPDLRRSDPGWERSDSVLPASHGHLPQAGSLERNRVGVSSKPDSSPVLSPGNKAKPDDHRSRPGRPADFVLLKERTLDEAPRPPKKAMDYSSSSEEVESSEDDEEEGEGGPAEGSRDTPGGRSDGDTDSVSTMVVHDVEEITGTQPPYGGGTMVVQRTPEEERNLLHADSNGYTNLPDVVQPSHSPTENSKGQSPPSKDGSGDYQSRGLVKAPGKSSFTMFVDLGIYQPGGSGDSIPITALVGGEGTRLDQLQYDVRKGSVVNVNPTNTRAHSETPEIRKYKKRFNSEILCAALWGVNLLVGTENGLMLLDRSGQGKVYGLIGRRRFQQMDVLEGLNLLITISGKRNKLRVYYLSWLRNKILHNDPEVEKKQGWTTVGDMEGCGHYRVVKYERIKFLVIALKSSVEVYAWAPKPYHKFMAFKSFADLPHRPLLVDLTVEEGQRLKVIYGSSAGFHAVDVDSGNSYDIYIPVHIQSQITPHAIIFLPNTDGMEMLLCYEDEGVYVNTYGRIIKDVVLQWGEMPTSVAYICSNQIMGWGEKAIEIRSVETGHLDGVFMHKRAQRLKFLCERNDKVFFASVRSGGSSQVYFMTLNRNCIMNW

As a reminder, the inhibition is the relative decrease from the control value, in per cent. Turning to `COc1ccc(Nc2ncc(-c3ccccc3)o2)cc1OC`, the inhibition is 75.4% in [1]; 8.72% in assay [2]; 51.1% in [3]; 10.2% in assay [4]; 82.2% in [5]; -1.08% in assay [6]. The inhibition was determined as 11.2% in [7]; 3.92% in assay [8]; 14.3% in assay [9]; 8.63% in assay [10]; 48.3% in [11]; 0.51% in [12]. The inhibition is 2.06% in [13]; 7.04% in assay [14]; 35.5% in assay [15]; 0.86% in [16]; 4.87% in assay [17]; -0.13% in [18]. Besides, the inhibition in [19] was 2.73%; in assay [20], -0.79%.

As for `O=C(O[C@H]1CN[C@H](C#Cc2cc3ncnc(Nc4ccc(OCc5cccc(F)c5)c(Cl)c4)c3s2)C1)N1CCOCC1`, the inhibition came to 7.57% in [1]; 3.72% in [2]; 9.81% in assay [3]; 1.9% in assay [4]; 5.83% in assay [5]; 9.8% in assay [6]. The inhibition was 19% in assay [7]; 1.53% in assay [8]; 0.84% in assay [9]; 5.04% in assay [10]; 8.44% in [11]; 6.24% in assay [12]. In addition, the inhibition was 5.74% in [13]; 6.37% in assay [14]; 9.94% in [15]; 4.18% in [16]; 8.15% in assay [17]; 5.87% in assay [18]. The inhibition in assay [19] was 6.61%; in assay [20] it was -0.22%.

Regarding `CNC(=O)c1cncc(/C=C/c2ccccc2C)c1`, the inhibition was 9.59% in [1]; 3.77% in assay [2]; -0.01% in assay [3]; 2.1% in assay [4]; -3.67% in assay [5]; 6.73% in [6]. Besides, the inhibition was determined as 9.43% in assay [7]; 0.94% in assay [8]; 2.16% in assay [9]; 8.34% in assay [10]; 19.7% in assay [11]; 6.36% in assay [12]. The inhibition in assay [13] stood at 5.22%; in assay [14], 8.44%; in [15], 15.5%; in assay [16] it was 9.28%; in assay [17] it was 17.2%; in [18] it was 9.07%. Further, the results for the inhibition in assay [19] and in assay [20] were 15.2% and 1.02%, respectively.

With `Fc1cccc(COc2ccc(Nc3ncncc3C#Cc3ccccc3)cc2Cl)c1`, the inhibition in [1] was 9%; in [2] it was -1.58%; in [3], 6%; in [4], 1.15%; in assay [5] it was -2.38%; in assay [6] it was 2.78%. The inhibition in assay [7] was determined as 11.7%; in assay [8], 0.81%; in assay [9] it was 0.54%; in [10] it was 6.19%; in [11], 15%; in assay [12] it was 6%. Further, the inhibition was 4.44% in assay [13]; 7.69% in [14]; 15.9% in assay [15]; 6.89% in [16]; 9.95% in assay [17]; 6.83% in assay [18]. Besides, the inhibition is 8.97% in assay [19] and -0.45% in assay [20].

Consider `CCS(=O)(=O)c1ccc(OC)c(Nc2ncc(-c3cccc(F)c3)o2)c1`, for which the inhibition in assay [1] came out at 26.8%; in assay [2], 4.7%; in assay [3], 3.78%; in assay [4], 0.03%; in assay [5], 5.54%; in [6], 12%. The inhibition is 24.3% in assay [7]; 1.31% in assay [8]; 8.13% in assay [9]; 6.47% in assay [10]; 19.2% in assay [11]; 4.98% in assay [12]. Besides, the inhibition came out at 5% in assay [13]; 8.05% in assay [14]; 16.1% in assay [15]; 3.31% in assay [16]; 8.63% in [17]; 5.69% in assay [18]. The inhibition in assay [19] was 8.4%; in assay [20] it was -0.55%.

For the compound `CCCNc1cccc(-n2ncc3c(N/N=C/c4ccncc4)ncnc32)c1`, the inhibition was 70.7% in assay [1]; 14.3% in assay [2]; 43.8% in assay [3]; 17% in assay [4]; 58.5% in assay [5]; 6.3% in [6]. In addition, the inhibition in [7] came out at 28.4%; in assay [8] it was 1.16%; in assay [9], 3.57%; in [10], 9.69%; in assay [11], 44.1%; in assay [12], 1.7%. Moreover, the inhibition was 2.07% in [13]; 5.44% in assay [14]; 35.9% in assay [15]; 4.12% in assay [16]; 12.3% in assay [17]; 5.92% in assay [18]. In addition, the inhibition in [19] was found to be 9.89%; in [20], 1.77%.

With `Cn1c(-c2nonc2N)nc2cnccc21`, the inhibition in [1] was determined as 7.19%; in assay [2], 1.6%; in [3], 4.18%; in [4], 1.42%; in assay [5], 4.49%; in [6], 4.28%. In addition, the inhibition worked out at 7.08% in assay [7]; 0.8% in assay [8]; 6.6% in [9]; 6.14% in assay [10]; 26.2% in assay [11]; 4.67% in [12]. Besides, the inhibition is 4.45% in assay [13]; 5.83% in assay [14]; 16.6% in assay [15]; 3.91% in assay [16]; 3.75% in assay [17]; 4.04% in [18]. Also, the results for the inhibition in assay [19] and in [20] were 5.05% and -0.57%, respectively.

These data come from ChEMBL document CHEMBL1961873, “Compounds: GSK PKIS; Assays: Nanosyn kinase panel” (2012).
